Consider one sequence from article PMC7862700, “An all-to-all approach to the identification of sequence-specific readers for epigenetic DNA modifications on cytosine”.

Common to all, as to assay: DAPPL (digital affinity profiling via proximity ligation, sequencing); 10 mM Tris-HCl pH 7.5, 50 mM NaCl, 1 mM DTT, 4% glycerol, room temperature, 30 min; GST-TFs on glutathione beads, 16-mer random dsDNA library, 0.1% formaldehyde crosslink after washing; high values mean tight binding
One test concerns the target T1, FEV (Homo sapiens, UniProt Q99581 1-238).
T1 sequence: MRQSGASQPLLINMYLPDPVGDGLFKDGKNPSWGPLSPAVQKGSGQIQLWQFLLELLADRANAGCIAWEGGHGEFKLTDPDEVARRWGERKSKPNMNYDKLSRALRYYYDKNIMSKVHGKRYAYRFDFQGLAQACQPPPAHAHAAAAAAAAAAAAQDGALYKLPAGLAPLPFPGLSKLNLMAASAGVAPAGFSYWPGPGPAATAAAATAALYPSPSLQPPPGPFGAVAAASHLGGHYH
Conditions: protein: recombinant; tags: N-terminal GST; dsDNA, one strand shown. In outline: (§1)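 Binding signal is defined as a hexamer's read frequency for one factor over its frequency for the tag-only sample. To obtain reads, GST-fused human transcription factors were expressed in yeast, captured on glutathione beads, barcoded with DNA and pooled with that sample. Pools met 200 nmole of a 16-mer random double-stranded DNA library in Tris/NaCl/DTT/glycerol buffer for 30 min at room temperature before washing, 0.1% formaldehyde crosslinking, proximity ligation (BsaI/T4 ligase, 1 h, 37 °C), PCR and Illumina NextSeq500 sequencing.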

Another test deals with ETV5 (Homo sapiens, UniProt P41161 1-510). The following applies: protein: recombinant; tags: N-terminal GST; dsDNA, one strand shown. In outline: as §1
ETV5, sequence (P41161 whole entry): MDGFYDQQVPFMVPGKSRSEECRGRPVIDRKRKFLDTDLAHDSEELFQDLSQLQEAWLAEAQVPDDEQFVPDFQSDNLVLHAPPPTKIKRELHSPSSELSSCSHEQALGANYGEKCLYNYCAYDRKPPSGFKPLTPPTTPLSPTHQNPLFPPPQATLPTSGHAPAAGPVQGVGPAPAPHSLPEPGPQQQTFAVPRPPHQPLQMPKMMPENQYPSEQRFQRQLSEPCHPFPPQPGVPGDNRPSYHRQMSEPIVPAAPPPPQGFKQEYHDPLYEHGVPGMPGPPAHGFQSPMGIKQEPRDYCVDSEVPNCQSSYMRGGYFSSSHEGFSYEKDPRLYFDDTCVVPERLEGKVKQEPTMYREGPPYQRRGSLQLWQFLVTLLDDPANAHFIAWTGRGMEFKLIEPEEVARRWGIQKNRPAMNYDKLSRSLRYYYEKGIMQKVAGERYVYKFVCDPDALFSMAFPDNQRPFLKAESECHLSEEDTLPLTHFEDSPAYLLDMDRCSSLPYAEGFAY
The target of another test is HSF1 (Homo sapiens, UniProt Q00613 1-529). Conditions: protein: recombinant; tags: N-terminal GST; chain copies: 3; dsDNA, one strand shown. In outline: as §1
HSF1, sequence (Q00613 whole entry): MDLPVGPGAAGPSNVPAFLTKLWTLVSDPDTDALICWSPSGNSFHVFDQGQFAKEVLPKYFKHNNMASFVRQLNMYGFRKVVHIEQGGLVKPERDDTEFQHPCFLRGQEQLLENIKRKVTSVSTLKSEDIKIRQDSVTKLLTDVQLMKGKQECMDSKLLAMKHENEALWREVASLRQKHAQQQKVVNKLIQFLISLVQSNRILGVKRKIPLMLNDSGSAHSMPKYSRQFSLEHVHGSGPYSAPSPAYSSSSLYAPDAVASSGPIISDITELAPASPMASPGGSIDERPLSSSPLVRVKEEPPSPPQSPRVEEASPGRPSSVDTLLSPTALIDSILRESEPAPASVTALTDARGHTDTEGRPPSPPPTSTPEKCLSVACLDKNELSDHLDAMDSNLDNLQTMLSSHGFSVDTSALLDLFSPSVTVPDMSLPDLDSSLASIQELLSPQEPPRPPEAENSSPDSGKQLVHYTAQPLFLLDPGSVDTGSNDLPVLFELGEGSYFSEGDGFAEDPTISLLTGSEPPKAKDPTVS
A further test deals with T2, SPIC (Homo sapiens, UniProt Q8N5J4 1-248).
T2 sequence: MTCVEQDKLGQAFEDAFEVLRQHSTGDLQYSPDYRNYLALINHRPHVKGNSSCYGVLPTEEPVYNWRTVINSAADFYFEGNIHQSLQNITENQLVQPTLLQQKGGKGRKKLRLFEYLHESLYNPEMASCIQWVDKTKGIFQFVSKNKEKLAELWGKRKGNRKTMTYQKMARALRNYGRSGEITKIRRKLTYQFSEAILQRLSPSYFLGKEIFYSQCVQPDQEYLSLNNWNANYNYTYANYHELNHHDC
Conditions: protein: recombinant; tags: N-terminal GST; dsDNA, one strand shown. In short, it runs like this:
as §1

For a further test, the target named is ELF4 (Homo sapiens, UniProt Q99607 1-663). Conditions: protein: recombinant; tags: N-terminal GST; dsDNA, one strand shown. In outline: as §1
ELF4, sequence (Q99607 whole entry): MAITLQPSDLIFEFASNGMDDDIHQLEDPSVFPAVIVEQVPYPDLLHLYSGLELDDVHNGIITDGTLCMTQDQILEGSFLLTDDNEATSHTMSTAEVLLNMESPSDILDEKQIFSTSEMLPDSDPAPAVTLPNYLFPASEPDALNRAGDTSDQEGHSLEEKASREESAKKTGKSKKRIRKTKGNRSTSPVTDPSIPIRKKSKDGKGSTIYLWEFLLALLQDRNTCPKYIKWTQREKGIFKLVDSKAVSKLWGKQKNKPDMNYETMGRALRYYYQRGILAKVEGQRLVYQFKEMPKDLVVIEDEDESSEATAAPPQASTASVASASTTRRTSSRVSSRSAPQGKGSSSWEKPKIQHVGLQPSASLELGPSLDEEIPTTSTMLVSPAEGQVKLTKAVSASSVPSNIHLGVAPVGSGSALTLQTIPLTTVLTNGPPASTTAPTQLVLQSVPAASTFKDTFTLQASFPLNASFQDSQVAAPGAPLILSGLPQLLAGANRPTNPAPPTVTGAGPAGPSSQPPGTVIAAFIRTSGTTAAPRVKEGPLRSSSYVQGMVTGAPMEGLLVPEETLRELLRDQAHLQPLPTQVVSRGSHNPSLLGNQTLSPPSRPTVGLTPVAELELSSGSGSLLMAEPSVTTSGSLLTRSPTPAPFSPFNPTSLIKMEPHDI
Another test addresses T3, ELK4 (Homo sapiens, UniProt P28324-2 1-405).
T3 sequence: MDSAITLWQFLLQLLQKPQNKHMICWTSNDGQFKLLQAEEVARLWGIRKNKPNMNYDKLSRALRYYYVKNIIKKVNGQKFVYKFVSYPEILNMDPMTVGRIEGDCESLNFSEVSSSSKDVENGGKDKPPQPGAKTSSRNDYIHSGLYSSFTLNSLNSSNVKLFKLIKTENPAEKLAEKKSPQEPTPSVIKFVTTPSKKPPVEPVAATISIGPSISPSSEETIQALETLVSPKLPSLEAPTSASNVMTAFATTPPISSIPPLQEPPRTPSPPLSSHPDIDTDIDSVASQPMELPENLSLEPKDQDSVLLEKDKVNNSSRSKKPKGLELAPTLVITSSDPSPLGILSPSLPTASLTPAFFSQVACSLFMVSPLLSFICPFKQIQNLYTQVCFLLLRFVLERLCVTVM
The following applies: protein: recombinant; tags: N-terminal GST; dsDNA, one strand shown. In short, it runs like this:
as §1

A further test addresses T4, ETV2 (Homo sapiens, UniProt O00321 1-342).
T4 sequence: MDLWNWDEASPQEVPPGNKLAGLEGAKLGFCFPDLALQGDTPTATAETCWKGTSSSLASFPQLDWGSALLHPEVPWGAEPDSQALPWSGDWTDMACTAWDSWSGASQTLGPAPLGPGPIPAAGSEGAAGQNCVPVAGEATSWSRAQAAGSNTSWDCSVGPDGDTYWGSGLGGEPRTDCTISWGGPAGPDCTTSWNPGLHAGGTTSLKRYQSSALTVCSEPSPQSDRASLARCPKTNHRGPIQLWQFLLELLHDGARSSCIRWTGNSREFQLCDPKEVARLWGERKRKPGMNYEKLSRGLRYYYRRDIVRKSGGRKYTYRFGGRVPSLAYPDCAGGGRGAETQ
The following applies: protein: recombinant; tags: N-terminal GST; dsDNA, one strand shown. In outline: as §1

A further test has as its target T5, ELF3 (Homo sapiens, UniProt P78545 1-371).
T5 sequence: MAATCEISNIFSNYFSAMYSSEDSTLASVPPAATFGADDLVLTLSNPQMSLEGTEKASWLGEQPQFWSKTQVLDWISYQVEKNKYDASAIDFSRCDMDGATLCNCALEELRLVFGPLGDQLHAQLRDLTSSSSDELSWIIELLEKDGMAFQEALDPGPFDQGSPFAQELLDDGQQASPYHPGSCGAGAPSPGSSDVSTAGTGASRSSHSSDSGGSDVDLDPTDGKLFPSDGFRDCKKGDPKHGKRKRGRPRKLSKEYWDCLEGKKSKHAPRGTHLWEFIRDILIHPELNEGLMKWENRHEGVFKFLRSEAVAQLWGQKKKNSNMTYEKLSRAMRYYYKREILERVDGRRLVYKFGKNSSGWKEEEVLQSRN
The following applies: protein: recombinant; tags: N-terminal GST; dsDNA, one strand shown. In outline: as §1

A further test has as its target CRX (Homo sapiens, UniProt O43186 1-299). The following applies: protein: recombinant; tags: N-terminal GST; dsDNA, one strand shown. In short, it runs like this:
as §1

The target in a further test is ETV1 (Homo sapiens, UniProt P50549 1-477). The following applies: protein: recombinant; tags: N-terminal GST; dsDNA, one strand shown. In outline: as §1
ETV1, sequence (P50549 whole entry): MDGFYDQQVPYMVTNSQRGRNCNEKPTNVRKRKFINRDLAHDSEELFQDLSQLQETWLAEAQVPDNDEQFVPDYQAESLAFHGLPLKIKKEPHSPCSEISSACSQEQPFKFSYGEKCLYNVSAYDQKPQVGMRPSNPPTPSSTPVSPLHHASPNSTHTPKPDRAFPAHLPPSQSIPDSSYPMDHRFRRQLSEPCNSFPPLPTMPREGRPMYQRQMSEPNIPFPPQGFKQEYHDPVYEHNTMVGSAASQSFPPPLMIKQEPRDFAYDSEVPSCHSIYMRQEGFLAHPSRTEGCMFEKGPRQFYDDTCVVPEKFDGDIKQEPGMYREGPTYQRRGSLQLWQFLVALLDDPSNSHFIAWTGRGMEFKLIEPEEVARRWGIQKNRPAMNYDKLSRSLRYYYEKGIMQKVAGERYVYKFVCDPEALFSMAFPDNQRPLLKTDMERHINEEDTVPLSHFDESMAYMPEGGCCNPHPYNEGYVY
In the next test the target is T6, ERF (Homo sapiens, UniProt P50548 1-548).
T6 sequence: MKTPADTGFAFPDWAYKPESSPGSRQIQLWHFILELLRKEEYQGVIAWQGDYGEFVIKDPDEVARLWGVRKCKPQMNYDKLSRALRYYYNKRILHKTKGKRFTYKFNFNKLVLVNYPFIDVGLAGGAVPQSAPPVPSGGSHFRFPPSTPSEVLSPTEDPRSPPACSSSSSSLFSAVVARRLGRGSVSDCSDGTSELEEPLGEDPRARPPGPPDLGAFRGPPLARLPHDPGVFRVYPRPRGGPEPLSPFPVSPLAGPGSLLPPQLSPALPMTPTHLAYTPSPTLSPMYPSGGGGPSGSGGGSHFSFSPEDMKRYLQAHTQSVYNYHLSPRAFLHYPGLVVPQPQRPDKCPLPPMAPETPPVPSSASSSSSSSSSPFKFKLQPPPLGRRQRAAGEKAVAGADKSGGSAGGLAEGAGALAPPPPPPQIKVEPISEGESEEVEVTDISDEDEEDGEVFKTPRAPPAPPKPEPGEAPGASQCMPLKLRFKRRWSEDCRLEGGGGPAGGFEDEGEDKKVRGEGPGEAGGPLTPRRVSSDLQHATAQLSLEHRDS
Conditions: protein: recombinant; tags: N-terminal GST; dsDNA, one strand shown. In outline:
as §1

The next test has as its target T7, ETV3L (Homo sapiens, UniProt Q6ZN32 1-361).
T7 sequence: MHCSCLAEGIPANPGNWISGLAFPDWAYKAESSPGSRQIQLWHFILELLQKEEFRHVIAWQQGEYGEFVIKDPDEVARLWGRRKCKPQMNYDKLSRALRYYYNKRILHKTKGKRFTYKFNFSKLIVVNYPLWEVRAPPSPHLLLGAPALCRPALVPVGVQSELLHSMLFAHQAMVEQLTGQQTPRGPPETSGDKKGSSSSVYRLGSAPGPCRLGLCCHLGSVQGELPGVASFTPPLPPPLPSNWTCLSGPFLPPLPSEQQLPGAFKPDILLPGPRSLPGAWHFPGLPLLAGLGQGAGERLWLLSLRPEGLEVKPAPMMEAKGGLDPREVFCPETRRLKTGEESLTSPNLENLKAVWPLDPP
The following applies: protein: recombinant; tags: N-terminal GST; dsDNA, one strand shown. In outline:
as §1

A further test concerns the target T8, ETS2 (Homo sapiens, UniProt P15036 1-469).
T8 sequence: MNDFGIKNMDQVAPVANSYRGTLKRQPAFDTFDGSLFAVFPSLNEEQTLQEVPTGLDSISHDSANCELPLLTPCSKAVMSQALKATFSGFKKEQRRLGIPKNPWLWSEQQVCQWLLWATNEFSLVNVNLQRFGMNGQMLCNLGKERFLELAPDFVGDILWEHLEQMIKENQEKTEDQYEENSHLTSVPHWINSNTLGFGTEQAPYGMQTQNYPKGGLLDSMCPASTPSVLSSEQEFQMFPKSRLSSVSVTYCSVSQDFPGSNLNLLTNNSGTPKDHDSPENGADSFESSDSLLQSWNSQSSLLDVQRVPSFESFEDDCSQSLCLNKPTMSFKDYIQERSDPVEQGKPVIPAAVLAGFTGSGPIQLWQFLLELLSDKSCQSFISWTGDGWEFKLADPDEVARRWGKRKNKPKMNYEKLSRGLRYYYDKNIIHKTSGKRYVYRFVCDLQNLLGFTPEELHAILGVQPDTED
Conditions: protein: recombinant; tags: N-terminal GST; dsDNA, one strand shown. In short, it runs like this:
as §1

A further test has as its target T9, SPDEF (Homo sapiens, UniProt O95238 1-335).
T9 sequence: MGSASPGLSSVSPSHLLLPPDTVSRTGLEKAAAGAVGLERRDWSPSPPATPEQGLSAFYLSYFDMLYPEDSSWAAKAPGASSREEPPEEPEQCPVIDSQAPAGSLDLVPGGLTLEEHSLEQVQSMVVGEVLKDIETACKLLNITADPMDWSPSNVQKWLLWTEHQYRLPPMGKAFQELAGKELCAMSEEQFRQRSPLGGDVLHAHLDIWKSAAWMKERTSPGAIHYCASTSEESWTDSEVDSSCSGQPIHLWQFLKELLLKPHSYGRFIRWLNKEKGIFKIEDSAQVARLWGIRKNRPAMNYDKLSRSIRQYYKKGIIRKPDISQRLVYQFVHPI
Conditions: protein: recombinant; tags: N-terminal GST; dsDNA, one strand shown. In short, it runs like this:
as §1

For a further test, the target named is T10, ETV7 (Homo sapiens, UniProt Q9Y603 1-341).
T10 sequence: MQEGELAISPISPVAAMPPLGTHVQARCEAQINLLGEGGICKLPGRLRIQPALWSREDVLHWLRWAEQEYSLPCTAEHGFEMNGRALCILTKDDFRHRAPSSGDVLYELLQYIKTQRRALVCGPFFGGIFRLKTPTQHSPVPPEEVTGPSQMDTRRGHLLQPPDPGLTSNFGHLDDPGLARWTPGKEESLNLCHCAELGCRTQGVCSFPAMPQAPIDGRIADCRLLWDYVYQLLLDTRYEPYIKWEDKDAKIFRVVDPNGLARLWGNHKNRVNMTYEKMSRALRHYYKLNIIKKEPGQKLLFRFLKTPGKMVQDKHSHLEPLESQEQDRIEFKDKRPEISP
Conditions: protein: recombinant; tags: N-terminal GST; dsDNA, one strand shown. In short, it runs like this: as §1

For a further test, the target named is T11, ELF5 (Homo sapiens, UniProt Q9UKW6-2 1-255).
T11 sequence: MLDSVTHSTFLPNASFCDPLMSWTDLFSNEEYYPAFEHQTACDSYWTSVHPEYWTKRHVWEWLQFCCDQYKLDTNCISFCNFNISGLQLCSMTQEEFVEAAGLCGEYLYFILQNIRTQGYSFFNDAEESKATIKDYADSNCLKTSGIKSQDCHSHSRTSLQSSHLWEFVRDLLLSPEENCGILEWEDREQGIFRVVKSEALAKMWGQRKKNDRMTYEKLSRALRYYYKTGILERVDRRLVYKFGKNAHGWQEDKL
Conditions: protein: recombinant; tags: N-terminal GST; dsDNA, one strand shown. In outline: as §1

A further test deals with T12, ETV3 (Homo sapiens, UniProt P41162-2 1-143).
T12 sequence: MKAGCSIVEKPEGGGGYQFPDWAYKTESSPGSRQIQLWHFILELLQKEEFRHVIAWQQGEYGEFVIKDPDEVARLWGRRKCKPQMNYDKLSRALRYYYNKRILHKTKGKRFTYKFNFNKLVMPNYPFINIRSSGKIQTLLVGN
Conditions: protein: recombinant; tags: N-terminal GST; dsDNA, one strand shown. In short, it runs like this:
as §1

Another test addresses ETV6 (Homo sapiens, UniProt P41212 1-452). The following applies: protein: recombinant; tags: N-terminal GST; dsDNA, one strand shown. In outline:
as §1

ETV6, sequence (P41212 whole entry): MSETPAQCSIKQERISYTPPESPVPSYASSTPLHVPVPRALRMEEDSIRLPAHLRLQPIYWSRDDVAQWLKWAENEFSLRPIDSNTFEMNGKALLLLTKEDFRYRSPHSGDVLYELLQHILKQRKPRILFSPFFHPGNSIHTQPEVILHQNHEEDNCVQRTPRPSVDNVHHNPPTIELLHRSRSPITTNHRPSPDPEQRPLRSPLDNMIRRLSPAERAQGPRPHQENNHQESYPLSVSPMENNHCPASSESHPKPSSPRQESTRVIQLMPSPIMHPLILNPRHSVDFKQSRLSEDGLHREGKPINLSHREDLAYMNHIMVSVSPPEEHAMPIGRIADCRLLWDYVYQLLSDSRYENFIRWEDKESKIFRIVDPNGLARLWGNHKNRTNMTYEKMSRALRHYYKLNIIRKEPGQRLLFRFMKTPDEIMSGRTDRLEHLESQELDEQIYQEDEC
CRX, sequence (O43186 whole entry): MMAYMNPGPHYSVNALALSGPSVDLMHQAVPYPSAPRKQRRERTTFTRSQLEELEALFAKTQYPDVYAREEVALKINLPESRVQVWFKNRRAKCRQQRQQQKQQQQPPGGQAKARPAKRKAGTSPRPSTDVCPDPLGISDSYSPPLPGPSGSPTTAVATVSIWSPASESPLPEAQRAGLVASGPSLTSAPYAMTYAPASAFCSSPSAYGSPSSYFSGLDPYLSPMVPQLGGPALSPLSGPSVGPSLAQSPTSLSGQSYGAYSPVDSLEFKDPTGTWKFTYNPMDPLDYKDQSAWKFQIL

As to CTTTGG, the binding signal was 1.15 fold enrichment (6-mer frequency, TF over GST control) with FEV; 1.17 fold enrichment (6-mer frequency, TF over GST control) with ETV5; 1.26 fold enrichment (6-mer frequency, TF over GST control) in the test with HSF1; 1.17 fold enrichment (6-mer frequency, TF over GST control) with SPIC; 1.16 fold enrichment (6-mer frequency, TF over GST control) in the test with ELF4; 1.02 fold enrichment (6-mer frequency, TF over GST control) in the test with ELK4. Further, the binding signal was 1.27 fold enrichment (6-mer frequency, TF over GST control) in the test with ETV2; 1.23 fold enrichment (6-mer frequency, TF over GST control) with ELF3; 1.29 fold enrichment (6-mer frequency, TF over GST control) with CRX; 1.17 fold enrichment (6-mer frequency, TF over GST control) with ETV1; 1.19 fold enrichment (6-mer frequency, TF over GST control) with ERF; 1.18 fold enrichment (6-mer frequency, TF over GST control) in the test with ETV3L. Moreover, the binding signal with ETS2 was 1.13 fold enrichment (6-mer frequency, TF over GST control); with SPDEF, 1.09 fold enrichment (6-mer frequency, TF over GST control); with ETV7 it was 1.26 fold enrichment (6-mer frequency, TF over GST control); with ELF5 it was 1.09 fold enrichment (6-mer frequency, TF over GST control); with ETV3, 1.22 fold enrichment (6-mer frequency, TF over GST control); in the test with ETV6 it was 1.14 fold enrichment (6-mer frequency, TF over GST control).
